The source made the active and inactive calls. Unless noted, no stated cut-off is given here; in the data, active means parasite load remaining mostly below about 12% (no sharp cut-off); inactive means mostly above about 10%.
test: hESC survival regulators, cell-based (AID 493140; call rule not given here;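 further: cells exposed to compounds for four days before counting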); conditions: human embryonic stem cell survival screen; stronger effect = higher value

SMILES | survival
NCC1OC(OC2C(N)CC(N)C(OC3OC(CO)C(O)C(N)C3O)C2O)C(N)CC1O (stereo not given) | 1.08 (inactive)
CCCC(=O)Nc1ncnc2c1ncn2[C@@H]1O[C@@H]2COP(=O)(O)O[C@@H]2C1OC(=O)CCC (stereo not given in full) | 3.33 (inactive)
C[C@@H]1C(=O)O[C@H]2CC34[C@H]5C[C@@H](C(C)(C)C)C36[C@@H](OC(=O)[C@@H]6O)OC4(C(=O)O5)[C@]21O (stereo not given in full) | 10.1 (inactive)

test: liver-stage malaria parasite growth inhibition, primary screen, cell-based, HepG2, luciferase luminescence, HepG2 viability (AID 624349);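 further: 100% = mean of DMSO negative control wells on the same plate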; conditions: P. berghei liver stage in HepG2, luciferase luminescence, concentration not given here; parasite load remaining: stronger effect = lower value; viability: measured here: HepG2 viability without parasites

SMILES | viability [%] | parasite load remaining
CCC(=O)OC1C(C)OC(OC2C(C)OC(O[C@H]3[C@@H](CC=O)C[C@@H](C)[C@@H](O)/C=C/C=C/C[C@@H](C)OC(=O)C[C@@H](OC(=O)CC)[C@@H]3OC)C(O)C2N(C)C)CC1(C)O (stereo not given in full) | 89 | 77.4% (inactive)
CC(C)N1CCN(c2ccc(OC[C@@H]3CO[C@@](Cn4cncn4)(c4ccc(Cl)cc4Cl)O3)cc2)CC1 | 72.8 | 57.7% (inactive)
CC1OC(O[C@H]2/C=C/C=C/C=C/C=C/C=C/C=C/C=C/[C@H](C)[C@@H](O)[C@@H](C)[C@H](C)OC(=O)C[C@H](O)C[C@H](O)CC[C@@H](O)[C@H](O)C[C@H](O)C[C@]3(O)C[C@H](O)[C@@H](C(=O)O)[C@H](C2)O3)C(O)C(N)C1O (stereo not given in full) | 92.5 | 50.3% (inactive)
CC[C@H](C)[C@H]1O[C@]2(CC[C@@H]1C)C[C@@H]1C[C@@H](C/C=C(\C)C(O[C@H]3C[C@H](OC)[C@@H](O[C@H]4C[C@H](OC)[C@@H](O)[C@H](C)O4)[C@H](C)O3)[C@@H](C)/C=C/C=C3\CO[C@@H]4[C@H](O)C(C)=C[C@@H](C(=O)O1)[C@]34O)O2 (stereo not given in full) | 89.6 | 93.7% (inactive)
COc1ccc(CC(N)C(=O)N[C@@H]2C(O)[C@H](n3cnc4c(N(C)C)ncnc43)O[C@@H]2CO)cc1 (stereo not given in full) | 14.9 | 13.2% (inactive)
CC1O[C@H](O[C@]2(O[C@H]3CC[C@@]4(C)C(=CC[C@H]5[C@@H]6C[C@H]7[C@H]([C@H](C)[C@H]8CC[C@H](C)CN87)[C@@]6(C)CC[C@@H]54)C3)C[C@@H](O[C@@H]3OC(CO)[C@@H](O)[C@@H](O)C3O)[C@@H](O)C(CO)O2)C(O)[C@@H](O)[C@H]1O (stereo not given in full) | 82 | 74.2% (inactive)
COc1cc([C@@H]2c3cc4c(cc3[C@@H](O[C@@H]3O[C@@H]5CO[C@@H](C)O[C@H]5[C@H](O)[C@H]3O)C3COC(=O)[C@@H]32)OCO4)cc(OC)c1O (stereo not given in full) | 83.1 | 64.7% (inactive)
CC(=O)Nc1c(I)c(C(=O)NC2[C@H](O)OC(CO)[C@@H](O)[C@H]2O)c(I)c(N(C)C(C)=O)c1I (stereo not given in full) | 75.5 | 81% (inactive)
O=C(O)c1cc2ccccc2c(Cc2cc3ccccc3c(C(=O)O)c2O)c1O (tested in a mixture with another compound) | 76.8 | 58.5% (inactive)
CO[C@@H]1[C@@H](OC2OC(C)C(OC3CC(C)(O)C(OC(=O)CC(C)C)C(C)O3)C(N(C)C)C2O)[C@@H](CC=O)C[C@@H](C)[C@@H](O)/C=C/C=C/C[C@@H](C)OC(=O)C[C@H]1OC(C)=O (stereo not given in full) | 92.1 | 90.7% (inactive)
NCC1OC(OC2C(N)CC(N)C(OC3OC(CO)C(O)C(N)C3O)C2O)C(O)C(O)C1O (stereo not given) | 78.9 | 77.1% (inactive)
COC1CC(O[C@H]2[C@H](C)[C@@H](OC3OC(C)CC(N(C)C)C3O)[C@@H](C)C[C@]3(CO3)C(=O)[C@H](C)[C@@H](O)[C@@H](C)[C@@H](C)OC(=O)[C@@H]2C)OC(C)C1O (stereo not given in full) | 90.7 | 84.7% (inactive)
NCC[C@H](O)C(=O)NC1CC(N)C(OC2OC(CN)C(O)C(O)C2O)C(O)C1OC1OC(CO)C(O)C(N)C1O (stereo not given in full) | 76.6 | 68.1% (inactive)
COc1ccc([C@@H]2CC(=O)c3c(O)cc(O[C@@H]4OC(CO[C@@H]5OC(C)[C@H](O)[C@H](O)C5O)[C@@H](O)[C@@H](O)C4O)cc3O2)cc1O (stereo not given in full) | 80.9 | 71.5% (inactive)
NCC1OC(OC2C(N)CC(N)C(OC3OC(CO)C(O)C(N)C3O)C2O)C(N)CC1O (stereo not given) | 77.2 | 57.1% (inactive)
C[C@@H]1C(=O)O[C@H]2CC34[C@H]5C[C@@H](C(C)(C)C)C36[C@@H](OC(=O)[C@@H]6O)OC4(C(=O)O5)[C@]21O (stereo not given in full) | 79.7 | 79.2% (inactive)

Source: PubChem BioAssay
